We go through 40 molecules from PubChem BioAssay (Tox21).

Results filed as inconclusive are left out. Unmarked numbers belong to inactive results. Active and inactive are the calls of the source. Calls come from the whole dose curve; as a rule, active = well fitted cell-killing curve with a large enough effect in the repeat runs; inconclusive = weak or mixed curves, or effect the other way; inactive = flat fitted curve, though single readings scatter.
% is set by controls: 0 for no effect and ±100 for the full control effect.

This test can be described thus: qHTS assay to identify small molecule agonists of the constitutive androstane receptor (CAR) signaling pathway - cell viability counter screen (AID 1224836). Note: nearly all actives have a fitted effect of over 45% in size. To be noted: HepG2-CYP2B6-hCAR viability, CellTiter-Fluor, 23 h, PK11195 added to every well; series mostly up to 92.4 µM; viability change, negative = cytotoxic: at the top concentration. An excerpt: U.S. Tox21 Program National Center for Advancing Translational Sciences [NCATS] NIH Chemical Genomics Center [NCGC] U.S. Environmental Protection Agency [EPA] National Institutes of Environmental Health Sciences [NIEHS] National Toxicology Program [NTP] U.S. Food and Drug Administration [FDA] Tox21 Assay Overview: The constitutive androstane receptor (CAR) is a nuclear receptor which regulates multiple drug metabolizing enzymes (DMEs) and transporters. Activating CAR will generally increase the transcription and subsequent translation of CYP2B6 and CYP3A4. These two DMEs represent about 50% of the drug metabolizing potential in the body. […] Recently, there have also been studies performed indicating CARs role in energy metabolism and cancer therapy. Therefore, inducing CARs activity could have a potential effect on diabetes and cancer. Identifying environmental toxins and compounds which modulate CAR, through the use of the Tox21 10K compound collection, will be an important step in determining the toxicity and potential therapeutic effects these factors will have on the human body. To differentiate true CAR agonists from cytotoxic substances, the assay is multiplexed with a cell viability assay.
Tox21 Assay Protocol Summary: A double-stable (hCAR and CYP2B6-2.2kb) transfected cell line, derived from human hepatoma (HepG2) cells, was utilized for the duration of the quantitative high-throughput screens. The HepG2-CYP2B6-hCAR cells were dispensed at 2500 cells/4 uL/well in 1536-well white solid bottom plates using a Multidrop Combi. After the assay plates were incubated at 37 C/5% CO2 for 4 hrs, 23 nL of compounds at 15 concentrations (from 5-48 columns) or positive control (from 1 to 4 columns) were transferred to the assay plates using a Pintool station. One uL of PK11195 (final concentration = 0.75 uM) was added, using a Flying Reagent Dispenser, inside each well. After a 23 hr incubation period at 37 C/5% CO2, 1 uL of CellTiter-Fluor reagent was added into each well of the assay plates using a Flying Reagent Dispenser. The fluorescence intensity in the plates was then measured using a ViewLux plate reader.
In general terms: Quantitative high-throughput screening tests each substance at several concentrations.
On to `CC(=O)c1ccc2c(c1)[C@H](NC(=O)c1ccc(F)cc1)[C@@H](O)C(C)(C)O2`, for which the “viability change, negative = cytotoxic” value is -20.3%.

With `CC(C)(C)C1CCCCC1O` (stereo not given), the “viability change, negative = cytotoxic” value was -19.6%.

Regarding `O=C(NS(=O)(=O)/C=C/c1cccs1)c1ccc(F)cc1Br`, the “viability change, negative = cytotoxic” value is 7.77%.

For the molecule `CCOC(=O)CC(C)C`, the “viability change, negative = cytotoxic” value was 1.54%.

As for `N#Cc1cc2ccccc2c2ccccc12`, the “viability change, negative = cytotoxic” value was 0.182%.

With `CN1CCC(=C2c3ccccc3C=Cc3ccccc32)CC1`, the “viability change, negative = cytotoxic” value is -18% [at 42.5 µM].

Regarding `COc1ccc(C(C)=O)cc1`, the “viability change, negative = cytotoxic” value was -1.09%.

For `CC(O)C1CCCCC1` (stereo not given), the “viability change, negative = cytotoxic” value is 14.5%.

For `Oc1ccc(C(O)CNCCCCCCNCC(O)c2ccc(O)c(O)c2)cc1O` (stereo not given), the “viability change, negative = cytotoxic” value was -14.2% [at 42.5 µM].

In the case of `O=C(CC(=O)c1ccccc1)c1ccccc1`, the “viability change, negative = cytotoxic” value is 8.82%.

As for `CCN(CC)C(C)=O`, the “viability change, negative = cytotoxic” value was 1.75%.

Consider `CC(=O)[C@@]1(O)CC[C@H]2[C@@H]3C[C@H](C)C4=CC(=O)CC[C@]4(C)[C@H]3CC[C@@]21C`, for which the “viability change, negative = cytotoxic” value is 9.26% [at 42.5 µM].

As to `CC(=O)O[C@H]1C[C@@H]2CC[C@@H]3[C@H](CC[C@@]4(C)[C@H]3C[C@H]([N+]3(C)CCCCC3)[C@@H]4OC(C)=O)[C@@]2(C)C[C@@H]1N1CCCCC1`, the “viability change, negative = cytotoxic” value was 1.73% [at 42.5 µM].

`CCN(CC)CCc1nc(-c2ccccc2)no1`: the “viability change, negative = cytotoxic” value is 4.83% [at 42.5 µM].

As to `CCCCC(CC)(CO)CO`, the “viability change, negative = cytotoxic” value was -5.91%.

On to `CCOC(=O)[C@H](CCc1ccccc1)N[C@H]1CCc2ccccc2N(CC(=O)O)C1=O`, for which the “viability change, negative = cytotoxic” value was -24.3% [at 42.5 µM].

On to `CCOC(=O)C1=C(C)NC(C)=C(C(=O)OC)C1c1cccc([N+](=O)[O-])c1` (stereo not given), for which the “viability change, negative = cytotoxic” value was -15% [at 42.5 µM].

`CC1(C)CCC(C)(C)c2cc(NC(=O)c3ccc(C(=O)O)cc3)ccc21`: the “viability change, negative = cytotoxic” value is -0.752% [at 42.5 µM].

Consider `CC(C)=CCCC(C)CC=O` (stereo not given), for which the “viability change, negative = cytotoxic” value was 3.01%.

Consider `CC(=O)NCCCS(=O)(=O)O`, for which the “viability change, negative = cytotoxic” value is -0.53% [at 42.5 µM].

For `CCOc1ccc2[nH]cc(C(=O)NCc3ccccc3)c(=O)c2n1`, the “viability change, negative = cytotoxic” value is -7%.

`NC1CCN(c2nc3c(cc2F)c(=O)c(C(=O)O)cn3-c2ccc(F)cc2F)C1` (stereo not given): the “viability change, negative = cytotoxic” value was -8.4% [at 42.5 µM].

For `COC(=O)C(C)=O`, the “viability change, negative = cytotoxic” value is -1.9%.

As to `COCCO`, the “viability change, negative = cytotoxic” value is -1.21%.

Consider `Cc1cccc(C(C)(C)C)c1O`, for which the “viability change, negative = cytotoxic” value is 5.86%.

As for `CCCCCOC(=O)COc1cc(N2C(=O)C3=C(CCCC3)C2=O)c(F)cc1Cl`, the “viability change, negative = cytotoxic” value was -1.9%.

`CCN(CC)CCOC(=O)C1(c2ccccc2)CCCC1`: the “viability change, negative = cytotoxic” value was -2.23% [at 42.5 µM].

`S=C(S)NCCNC(=S)S`: the “viability change, negative = cytotoxic” value is -10.5%.

As to `CC(C)CCCC(C)CCO` (stereo not given), the “viability change, negative = cytotoxic” value is -3.4%.

Consider `COc1ccc(OC)c(OC)c1`, for which the “viability change, negative = cytotoxic” value is 7.29%.

For `CCCCOCCOCCOCCOCCO`, the “viability change, negative = cytotoxic” value was -1.47%.

Take `CN(c1nccc(=O)[nH]1)C1CCN(c2nc3ccccc3n2Cc2ccc(F)cc2)CC1`: the “viability change, negative = cytotoxic” value was 15.1% [at 42.5 µM].

As to `Cn1sccc1=O`, the Potency result was “inactive”.

For the molecule `O=C(O)C(c1ccc(Cl)cc1)c1ccc(Cl)cc1`, the “viability change, negative = cytotoxic” value is 2.5%.

On to `NC(=S)N/N=C/c1cccnc1`, for which the “viability change, negative = cytotoxic” value is 10.3% [at 42.5 µM].

With `CCCCCCCCCC=O`, the “viability change, negative = cytotoxic” value is -1.51%.

As to `C=CC(C)(CCC=C(C)C)OC(=O)c1ccccc1` (stereo not given), the “viability change, negative = cytotoxic” value is -3.95%.

On to `O=c1[nH]cnc2ccccc12`, for which the “viability change, negative = cytotoxic” value was 8.19%.

Regarding `Oc1ccc(Cc2ccccc2)cc1`, the “viability change, negative = cytotoxic” value was -3.29%.

For the molecule `CN(C)CC/C=C1\c2ccccc2COc2ccccc21`, the “viability change, negative = cytotoxic” value is -20.1% [at 42.5 µM].
